Results from PubChem BioAssay AID868 (SRMLSC, 2007).
Hit rate of the full screen: of about 190,000 compounds, about 3,500 (1.8%) were called active. This is one part of a sample in which actives are shown more often than they occur. Values without a mark were called inactive.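 The calls were made as follows: active = inhibition above a set limit, 3 SD over mean compound inhibition (cut at about 8.4% in these data); inactive = the rest.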

Experiment: inhibitors of the yeast RAM network, primary screen, dse1pr::URA3 reporter, 5-FOA selection (AID 868);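 also: 0% = DMSO-only wells with no growth and 100% = 10 µM 1-NA-PP1 full growth; inhibition rescues growth on 5-FOA so higher OD means more RAM inhibition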
Conditions: S. cerevisiae dse1pr::URA3 reporter, 5-FOA growth OD615, 2 d; at 50 µM; active compounds read high; analog-sensitive cbk1-as2 kinase mutant strain
`O=C(Nc1cc(S(=O)(=O)N2CCOCC2)ccc1Cl)c1cc(=O)c2ccccc2o1` showed an inhibition of 1.91%.
For `S=C(NCc1ccc(Cl)cc1)NC1CCCCC1`, the inhibition was 10.9% (active).
With `Cc1ccc(-n2c(SCC(=O)N/N=C/C=C/c3ccccc3[N+](=O)[O-])nc3ccccc3c2=O)cc1` the inhibition was 10.3% (active).
With `Cc1nn(-c2ccccc2)c(C)c1/C=N/NC(=O)CSc1nc2ccccc2c(=O)n1-c1ccccc1` the inhibition was 2.56%.
With `Cc1ccc(N2CCN(C3=NC(=O)/C(=C\c4cccs4)S3)CC2)cc1` the inhibition was 2.02%.
Work on `CC(C)OCCCNC(=O)c1ccc(C2SCC(=O)N2Cc2ccco2)cc1` (stereo not given) yielded an inhibition of 1.08%.
In the case of `O=C(COc1ccccc1)NCc1ccc2c(c1)OCO2`, the inhibition is reported as 3.27%.
In the case of `CCN(CC)C(=O)C(=O)Nc1cccc(Br)c1`, the inhibition is reported as 1.63%.
With `CCOc1ccc(Oc2nc(C)cc(OC)n2)nn1` the inhibition was 0.41%.
Work on `O=C(COC(=O)CSc1nnc(-c2ccc(Cl)cc2)o1)Nc1cc(Cl)cc(Cl)c1` yielded an inhibition of 2.39%.
In the case of `O=C(C(=O)N1CCc2ccccc2C1)N1CCc2ccccc2C1`, the inhibition is reported as -0.82%.
In the case of `CCN=C1S/C(=C\c2cc(Br)ccc2OCC(=O)OCC)C(=O)N1CC`, the inhibition is reported as 11.5% (active).
With `Cc1cccc(N=Nc2c(C)[nH]n(-c3ccccc3)c2=O)c1` the inhibition was 7.54%.
`CC1CCCCC1NC(=O)COC(=O)Cc1ccc(Br)cc1` (stereo not given) gave an inhibition of 1.96%.
For `COc1cc(NC(=O)COC(=O)CSc2ccc3ccccc3c2)c(C)cc1[N+](=O)[O-]`, the inhibition was 2.2%.
For `COCCCNC(=O)/C=C/c1ccc(OCc2c(F)cccc2Cl)cc1`, the inhibition was 0.89%.
Compound `O=C(COC(=O)c1ccc(Cl)nc1)NCc1cccs1` has an inhibition of 1%.
`Cc1cc(C)n(Cc2cnc(N3CCOCC3)s2)n1` showed an inhibition of 0.36%.
Work on `Cc1ccc(C(C[N+](=O)[O-])c2c(C)cc3ccccn23)cc1` (stereo not given) yielded an inhibition of 5.1%.
In the case of `COCCNC(=O)/C(C#N)=C/c1nc(N(C)C)n(-c2ccc(F)cc2)c1Cl`, the inhibition is reported as 0.24%.
In the case of `CSCc1ccc(C(=O)Nc2cc(C)cc(C)c2)cc1`, the inhibition is reported as 10.7% (active).
`COc1ccc(C(=O)CSc2nc(C)cc(C)n2)cc1[N+](=O)[O-]` gave an inhibition of 4.17%.
In the case of `CCC/C=C(\CCC)C(NC(=O)Cc1ccccc1)c1ccc(C(=O)OC)cc1` (stereo not given), the inhibition is reported as 8.71% (active).
In the case of `CCc1nc(Nc2ccc3nccnc3c2)c2oc3ccccc3c2n1`, the inhibition is reported as 12.5% (active).
Work on `CCOc1cc(C2C(C(=O)OC(C)C)=C(C)NC3=C2C(=O)CCC3)cc([N+](=O)[O-])c1O` (stereo not given) yielded an inhibition of 3.44%.
For `O=C(NCc1ccccc1)C1CCCN(c2nc3ccsc3c(=O)s2)C1` (stereo not given), the inhibition was 3.39%.
For `Fc1ccc(CSc2nnc(-c3cc4c(s3)-c3ccccc3CC4)o2)cc1`, the inhibition was 22.2% (active).
`CC(C)(C)n1nnnc1C(c1cccs1)N(Cc1cccnc1)CC1CCCO1` (stereo not given) showed an inhibition of 4.18%.
For `Cc1noc(NS(=O)(=O)c2ccc(N/C=C/C(=O)c3ccccc3)cc2)c1C`, the inhibition was 11.4% (active).
Compound `CC(C)CNC(=O)COC(=O)c1ccccc1OCC(=O)Nc1ccc(Br)cc1` has an inhibition of 1.56%.
`COc1cc(C=O)c(Br)cc1OCC(=O)NCc1ccccc1` gave an inhibition of 3.38%.
With `O=C(CC(=O)N/N=C\c1ccc(F)cc1)NCCc1ccccc1` the inhibition was 0.75%.
`Cc1cc([N+](=O)[O-])ccc1NC(=O)c1ccc(NC(=O)C(C)C)cc1` gave an inhibition of 0%.
For `O=C(Nc1ccnc(-c2ccncc2)n1)c1cccs1`, the inhibition was -0.85%.
In the case of `COc1cc(N2CCCC2)c(OC)cc1/C=C(/C#N)c1cccc(Br)c1`, the inhibition is reported as 8.59% (active).
Compound `Cc1cc(Cl)ccc1OCCCC(=O)NCc1ccccn1` has an inhibition of -1.48%.
With `Cc1ccc(-c2noc(CC(c3ccccc3)c3ccccc3)n2)cc1` the inhibition was 9.59% (active).
For `CCSc1nnc(-c2cc3c(s2)-c2ccccc2CC3)o1`, the inhibition was 2.39%.
In the case of `COc1cccc(-n2c(=S)sc3c(=O)n(-c4ccccc4OC)c(SCC4OCCO4)nc32)c1`, the inhibition is reported as 7.01%.
`CCOC(=O)C1CCCN(C(=O)/C=C/c2ccc(OC)cc2)C1` (stereo not given) showed an inhibition of 0.37%.
`CCN1CCN(C(=O)c2ccc(CN(c3ccc(C)c(C)c3)S(C)(=O)=O)cc2)CC1` gave an inhibition of 0.38%.
`CCNC(=O)CC1C(=O)N(c2ccc(F)cc2)C(=O)N1Cc1cccs1` (stereo not given) showed an inhibition of 0.28%.
With `Cc1cccc(NC(=O)Cn2c(=O)n(Cc3ccccc3)c(=O)c3c(C)c(C)sc32)c1` the inhibition was 2.47%.
With `Cc1sc2nc(CSCC(=O)Nc3c(Cl)cccc3Cl)[nH]c(=O)c2c1C` the inhibition was 4.58%.
For `O=C(NCCc1ccco1)c1nn(Cc2ccccc2)c(=O)c2ccccc12`, the inhibition was 11.2% (active).
With `CCOC(=O)N1CCN(C(=O)c2cc3c(-c4ccc(Cl)cc4)nn(C)c3s2)CC1` the inhibition was -0.35%.
For `Cc1cc(C(=O)N/N=C/c2ccccc2[N+](=O)[O-])c(C)o1`, the inhibition was 1.55%.
With `COc1ccc(-c2nnc(SC(C)C#N)o2)cc1` (stereo not given) the inhibition was -0.45%.
For `O=C(CSc1nnc2scc(-c3ccc(F)cc3)n12)NCc1ccco1`, the inhibition was 9.95% (active).
`O=C(NN1C(=O)C2C3C=CC(O3)C2C1=O)c1ccncc1` (stereo not given) gave an inhibition of 2.74%.
In the case of `COc1ccc(CCN(C)CCN2C(=O)c3ccccc3C2=O)cc1OC`, the inhibition is reported as -0.11%.
Compound `O=C(CSc1ccccc1)Nc1ccc(NC(=O)c2ccco2)cc1` has an inhibition of 3.77%.
In the case of `O=C(Cc1cccc2ccccc12)Nc1ccc2oc(-c3ccccc3)nc2c1`, the inhibition is reported as 1.7%.
In the case of `O=C(c1cc2sccc2n1Cc1ccc(F)cc1)N1CCc2ccccc21`, the inhibition is reported as 2.22%.
In the case of `CCCC(=O)n1nc(NCc2ccc(OC)cc2)nc1NCc1ccc(OC)cc1`, the inhibition is reported as 6.99%.
With `N/C(Cc1ccc([N+](=O)[O-])cc1)=N\OC(=O)COc1ccc2ccccc2c1` the inhibition was 12% (active).
In the case of `COc1ccc(/C=C2\SC(=S)N(CC(=O)NNC(=O)c3ccncc3)C2=O)cc1`, the inhibition is reported as 4.19%.
Work on `COc1cccc(CNn2cn[nH]c2=S)c1OCc1ccccc1` yielded an inhibition of 1.01%.
In the case of `CCC1C(=O)c2ccccc2N(C)C1=O` (stereo not given), the inhibition is reported as 0.28%.
Compound `C=CCn1c(N)c(S(=O)(=O)c2cccs2)c2nc3ccccc3nc21` has an inhibition of 1.69%.
`COc1ccccc1CNC(=O)CNC(=O)c1cn(-c2ccccc2OC)c(=O)c2ccccc12` gave an inhibition of 1.48%.
Compound `COC(=O)Nc1sc2nc(C)cc(C)c2c1-n1cccc1` has an inhibition of 0.22%.
With `CSc1nc2ccc(NC(=O)c3c(F)cccc3F)cc2s1` the inhibition was 4.89%.
Work on `O=C(CSCC(=O)Nc1cccc([N+](=O)[O-])c1)Nc1ccccc1` yielded an inhibition of 0.64%.
Work on `S=C(NCc1ccc(Cl)cc1)NC12CC3CC(CC(C3)C1)C2` yielded an inhibition of 5.19%.
